Laboratory results reported in the supplement of paper PMC6555819.

Tested on: PPARg:RXRa (NR concentration 180 nM, RXRa partner concentration 90 nM)
Assay: PBM binding z-score (relative to random genomic background probes); higher = stronger binding; sequences stand for … in GC…GCGATTGACAGCGTAGAATGAAGG
Outline: (§1)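 Antibodies against each partner of ligand-free nuclear receptor dimers (one per run) detected binding on custom Agilent 4×180K protein-binding microarrays after 1 h incubation. The double-stranded probes had 34-nt variable regions carrying direct-repeat seeds, single-nucleotide variants, half-site ablations and random human genomic background sequences. Binding z-scores, from regression-normalized fluorescence, use the random background probes as reference.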

Sequence | PBM binding z-score
TGAATGAGGTTATAAGATCAGAGAACGTTGCAAA | 1.45
CCTACTGGGCCACGAAAGGTCATTGTTTCAGTGA | 4.26
CGAACTAGTTCATTGACAGGACAGTGAATAGTAA | 0.284
CCAGACAGGTGAGAAGGTAACTCATCCTCGATTA | 0.558
ATCGAAAGTTCGAGGTGAGTATAGAGAAAGGGAA | 0.648
TTATATAGGTAATACAGGTGAAAGTCGGCATCTA | 3.5
TCTATTAGTTGAAGGGCAAGCGACGAGTCCGTTT | 0.0198
TCTATTATTTGAAGGGCAACCGACGAGTCCGTTT | 0.336
TCATATAGGTAAAAAGTGAAAGTCGGTGTGGTAA | 3.5
TCTTGTAGATCAATAGAGGTTAAGACAGTGCGCT | 0.205
TCTTGTAGATCAATAGAGGTTATGAAAGTGCGCT | 0.356
GCGACTGGCGCATCAGCAGGTTACCATAACTTAA | -0.0523
ATCTCTAGGTAACGATAGTTCAGTGAATGCAAAT | 0.696
CCGACTGGGGCACGGTTACCATAACGCACAGCCA | 1.8
CGAACGAGGGCATGAGTTGATTGCAAATGCCGAT | 1.26
TCTCAGAGGACACGAAGGTCAGAGCTTTCCAGAG | 0.696
TAGCCAAGGTCATGCGGGCCAGTATAGTGTCGGC | 4.64

Tested on: PPARg:RXRa 270nM:90nM, anti-RXR (NR concentration 270 nM, RXRa partner concentration 90 nM)
Assay: as above
Outline: as §1

Sequence | PBM binding z-score
CGAACGAGGGCATGAGTTCATAGCAAATGCCGAT | 2.91
GCTTGCAGGCCATTTGGGTCACTCAATGACGGGC | 0.922
TGTCAAAGTTCAAACGTAACGTAAGTATCCACAC | 7.51
TAGCCTAGGTCATCCAGGGGCCAGTATAGAAAGC | 2.47
ATCACTAGGTAACAAGTTCAGTGAAAGAGAGGAC | 3.04
ACTAGTTGGTCAGCAGAGGTCACACACAATTCGG | 3.79
CATACAGGGTCAGCTAGGCCAGAGTGGGGACGGC | 3.01
TCTTGCAGATCAACAGGAGGTTAAGAAAGATCGA | 0.718
TCTGCTAGGTCAGTTGGTCTGCTAACGAGCTGCC | 1.02
TCATATAGGTAAACAGGAGAAAGTCCGTAAGTTA | 2.26
CGAACGAGCGCATGAGTTGATAGCAAATGCCGAT | -0.647
GCTTACGGGTCAAAGGTTTTAGCATGAATAGAAT | 7.88
ACTTACGGGTCAACGAGGTTATATCACGCGTATA | 4.92
CGAACGAGGGCATGAGTTGATATCAAATGCCGAT | 1.42
TCTTGTAGATCAAAGGTTAAGAATGCCGAAGCCT | 7.95
AGAGCGAGGGCAATGAGTTGATAGCACGGGTGGC | -0.152
CTTACAGGGTCAGCTAGGCCAGAGTAGGGACGGC | 3.24
TCATATACGTAAAGGTGAAAGTCGAACGATATGA | 2.52
TCTGCTAGGTCAACGATGGTCAGCTGATCTGCTA | 3.15
TAGCCTAGGTCAGATCGGGCTAGTATACGCTATA | 0.874

Sequence | PBM binding z-score
ATCTCTAGGTAAAAGATCAGTGAATCCCGAGGAT | 5.32
TAGCCTAGGTCATGGGCCATTATACCACGCGAAC | 4.26
TGAATGAGGTTATAAGATCAGAGAACGTTGCAAA | 1.83
CCTACTGGGCCACGAAAGGTCATTGTTTCAGTGA | 4.79
CGAACTAGTTCATTGACAGGACAGTGAATAGTAA | 0.0577
CCAGACAGGTGAGAAGGTAACTCATCCTCGATTA | 0.703
ATCGAAAGTTCGAGGTGAGTATAGAGAAAGGGAA | 0.797
TTATATAGGTAATACAGGTGAAAGTCGGCATCTA | 3.07
TCTATTAGTTGAAGGGCAAGCGACGAGTCCGTTT | 2.29
TCTATTATTTGAAGGGCAACCGACGAGTCCGTTT | 2.22
TCATATAGGTAAAAAGTGAAAGTCGGTGTGGTAA | 5.44
TCTTGTAGATCAATAGAGGTTAAGACAGTGCGCT | 1.48
TCTTGTAGATCAATAGAGGTTATGAAAGTGCGCT | 2.08
GCGACTGGCGCATCAGCAGGTTACCATAACTTAA | -0.785
ATCTCTAGGTAACGATAGTTCAGTGAATGCAAAT | 0.807
CCGACTGGGGCACGGTTACCATAACGCACAGCCA | 0.982
CGAACGAGGGCATGAGTTGATTGCAAATGCCGAT | 1.58
TCTCAGAGGACACGAAGGTCAGAGCTTTCCAGAG | 2.01
TAGCCAAGGTCATGCGGGCCAGTATAGTGTCGGC | 4.84
